Common to all, as to test: NCI-60 one-dose screen, 48 h (100 = growth as untreated, 0 = no growth, -100 = all killed)
Conditions in all cases: 10 µM unless noted

Experiment [1] has as its system SK-MEL-2 melanoma.
Experiment [2] has as its system EKVX NSCLC.
Experiment [3] concerns SN12C renal.
For experiment [4], the system named is UO-31 renal.
The test system of experiment [5] is TK-10 renal.
Experiment [6] relates to ACHN renal.
The subject of experiment [7] is CAKI-1 renal.
Experiment [8] relates to A498 renal.
The subject of experiment [9] is CCRF-CEM leukemia.
Experiment [10] has as its system MOLT-4 leukemia.

This is part of a sample that, as a whole, favours compounds with a hit. Of some 83,000 tested, about 20% had one in any assay.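 Cells were grown in 96-well plates and exposed to the test compound at a single concentration for 48 hours; results are reported as percent growth, with values below 10 considered active.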 A number with no mark means an inactive call. Active and inactive are the calls of the source.

Turning to `CC(C)(C)OC(=O)NCc1ccc(CNc2c([N+](=O)[O-])cnc3ccccc23)cc1`, the growth is 29.7% in [1]; 44.2% in experiment [2]; 75.9% in [3]; 50.3% in experiment [4]; 80.4% in experiment [5]; 61.1% in experiment [6]. In addition, the growth in [7] is 67.1%; in experiment [8], 36.2%; in [9], 59.8%; in experiment [10], 34.4%.

For `CCOC(=O)c1cnc2c(-c3ccc(Cl)c(Cl)c3)cnn2c1`, the growth in [1] is 83.9%; in experiment [2] it was 81.3%; in experiment [3], 95.7%; in experiment [4], 80.2%; in [5], 117%; in [6], 104%. Further, the growth in experiment [7] is 67.2%; in [8], 82.8%; in experiment [9] it was 68.4%; in experiment [10], 62.3%.

Turning to `CC(=O)C1=C(C)NC(NNc2ccccc2)=NC1c1ccc([N+](=O)[O-])cc1` (stereo not given), the growth in [1] was 102%; in [2], 80%; in experiment [3], 98.8%; in experiment [4], 73.3%; in experiment [5], 109%; in [6], 76%. Besides, the growth is 43.3% in [7], 91.9% in [8], 89.7% in experiment [9] and 82.6% in [10].

With `NS(=O)(=O)c1cccc(Nc2nc(SCC(=O)c3ccc(Cl)cc3)nc3c2CCC3)c1`, the growth in experiment [1] was 98%; in [2], 97.7%; in experiment [3], 98%; in [4], 90.9%; in experiment [5], 119%; in experiment [6] it was 92.4%. Further, the growth in [7] was 86.7%; in [8], 79.4%; in [9], 98.3%; in [10], 105%.

Consider `O=C(/C=C/c1ccccc1)c1cccc(O)c1`, for which the growth is 108% in experiment [1]; 98.6% in experiment [2]; 98.8% in experiment [3]; 76.2% in experiment [4]; 108% in experiment [5]; 106% in experiment [6]. Besides, the growth is 91.5% in [7], 105% in experiment [8], 77.8% in experiment [9] and 85.2% in experiment [10].

In the case of `CC(C)(C)c1cc(NC(=O)Nc2ccc(-c3cn4c5c(sc4n3)CCc3cn(CCCN4CCCCC4)cc3-5)cc2)no1`, the growth is 108% in [1]; -80.5% (active) in experiment [2]; -86.3% (active) in experiment [3]; -70.3% (active) in experiment [4]; -89.3% (active) in [5]; -99.7% (active) in experiment [6]. The growth in [7] was -97.2% (active); in [8], 74.5%; in [9], 3.37% (active); in experiment [10], -10.9% (active).

As for `CC(=O)c1cc(C(=O)N2c3ccccc3Sc3ccccc32)n2c1ccc1ccccc12`, the growth is 38.3% in [1]; 78.4% in [2]; 86.7% in experiment [3]; 64.6% in [4]; 107% in experiment [5]; 50.1% in experiment [6]. Moreover, the growth in experiment [7] is 46.8%; in [8] it was 30.1%; in [9], 35.9%; in [10], 54.7%.

As to `O=C(CCCCCCNC(=O)C(O)(O)C(F)(F)F)Nc1ccc(Cl)cc1`, the growth in experiment [1] was -13.7% (active); in experiment [2], 39.2%; in experiment [3], 29.8%; in [4], 8.11% (active); in experiment [5], 3.6% (active); in experiment [6] it was 0.488% (active). In addition, the growth in experiment [7] was 3.96% (active); in experiment [8], 9% (active); in experiment [9] it was 22.4%; in [10] it was 15.8%.

Regarding `O=C(CN1CCN(c2cc(=O)[nH]c3ccc(F)cc23)CC1)N(c1ccccc1)c1ccccc1`, the growth is 106% in experiment [1]; 96.8% in experiment [2]; 97.1% in experiment [3]; 90.3% in experiment [4]; 98.7% in experiment [5]; 105% in experiment [6]. Also, the growth in [7] was 95.1%; in experiment [8] it was 83.7%; in experiment [9] it was 102%; in experiment [10], 99.5%.

`CCCNNC(=O)c1ccc(-c2ccc(NC(=O)CCCCCCC(=O)N[C@H](C(=O)N3C[C@H](O)C[C@H]3C(=O)N[C@@H](C)c3ccc(-c4scnc4C)cc3)C(C)(C)C)cc2)cc1`: the growth is 7.01% (active) in [1]; 79.4% in [2]; 47.8% in [3]; 83.6% in experiment [4]; 2.19% (active) in [5]; 78.2% in experiment [6]. Besides, the growth is 61.8% in [7], -14.4% (active) in [8], 23.2% in [9] and 21.1% in experiment [10].

With `Nc1ccc(Nc2ncnc3sc4c(c23)CCN(Cc2ccccc2)C4)cc1`, the growth was 109% in experiment [1]; 102% in [2]; 96.8% in experiment [3]; 83.8% in experiment [4]; 134% in experiment [5]; 91.7% in experiment [6]. Besides, the growth is 90.8% in experiment [7], 95.3% in [8], 95.1% in experiment [9] and 87.8% in experiment [10].

For the compound `CC1(C)CC[C@]2(C(=O)O)CC[C@]3(C)C(=CC[C@@H]4[C@@]5(C)CC[C@H](NOCCCN)C(C)(C)[C@@H]5CC[C@]43C)[C@@H]2C1`, the growth is 93.3% in [1]; 83.9% in experiment [2]; 83.5% in experiment [3]; 71.4% in experiment [4]; 122% in experiment [5]; 97.8% in experiment [6]. Further, the growth is 93.7% in experiment [7], 110% in experiment [8], 66.4% in experiment [9] and 75.3% in [10].

For `CNc1sc(S(=O)(=O)NC)nc1S(=O)(=O)c1ccc(C)cc1`, the growth in experiment [1] was 103%; in experiment [2] it was 95.2%; in [3] it was 101%; in [4], 77.7%; in [5], 95.5%; in experiment [6] it was 101%. The growth is 91.9% in experiment [7], 93.1% in experiment [8], 104% in experiment [9] and 100% in experiment [10].
